# According to ChEMBL document CHEMBL3988442, “University of Dundee, Small-Polar-MMV Screening Library” (2021):
# The campaign covered roughly 48,000 compounds. About 13,000 (27%) showed an effect of 50% or more. Some of the results follow.
# Tested on: Wolbachia pipientis
# Experiment: Anti-Wolbachia Cell-Based Screen
# Assay type: functional
# Parameters: scale not given: in the data most compounds retested in dose-response had high values
# Settings: 5 µM
row,SMILES,Percent Effect [%]
1,NC(=O)N1CCc2ncc(CNC(=O)CC3CC3)n2CC1,111.4
2,CNC(=O)C1CCN(C(=O)c2ccn(-c3ccc(F)cc3)n2)CC1,-2.487
3,O=C(CCC1CCCO1)NCc1ccnc(-n2cccn2)c1 (stereo unspecified),-9.533
4,COC(=O)c1ccc(C(=O)N2CCCC(Nc3ccc(F)cc3)C2)cc1 (stereo unspecified),-50.64
5,CCc1nc(C2CCCN2CC(=O)Nc2cc(C)no2)no1 (stereo unspecified),85.76
6,CCOCCCNC(=O)c1cn(CC)nc1C,9.774
7,NCC(=O)N1CCC(c2cccc(Oc3ccccc3)n2)CC1,130.3
8,Cc1ccc2c(c1)CCC21CCN(C(=O)CN(C)C)CC1.O=C(O)C(F)(F)F,-5.589
9,CCOc1ncc(NC(=O)c2ccccn2)c(OCC)n1,0.09854
10,CNC(=O)CCc1cc(C)nc(C2CCN(c3ccccc3)CC2)c1,115.5
11,COc1cccc(CNC[C@H]2COCc3nc4cccnc4n32)n1,-3.627
12,CC(NC(=O)C1CCN(C(C)C)CC1)c1nncn1C1CCCC1 (stereo unspecified),-21.33
13,NC(=O)CN1CC2(CCC1=O)CCN(Cc1ccc(F)cc1Cl)CC2,0.9976
14,O=C1CCCN1Cc1ncn2c1CN(S(=O)(=O)c1cccs1)CCC2,-2.152
15,CN(CCCc1n[nH]c(N)c1C#N)C(=O)Nc1cc(Cl)cc(Cl)c1,9.984
16,Cc1ccc2c(c1)CCC21CCN(CCO)CC1,9.958
17,Cc1nc(Cn2c3c(ccc2=O)CC(NC(N)=O)CC3)cs1 (stereo unspecified),99.56
18,Cc1cc(C(C)NC(=O)Cn2nc(C)c3ccccc3c2=O)c(C)o1 (stereo unspecified),-1.65
19,CN1CCC(Cc2cc(Nc3ccccn3)ncn2)CC1,68.08
20,Cc1ccnc(NC(=O)c2cncc(C3CCNCC3)n2)c1,117.9
21,COc1ncccc1CNC(=O)C1CC(=O)N(C)C1 (stereo unspecified),-5.362
22,Cc1cnn(CCNCc2ccc(OCC(N)=O)cc2)c1,-9.498

row,SMILES,Percent Effect [%]
1,CCCN1CCC(CC(=O)NCc2cc(C)nn2C)CC1,-10.83
2,CCN1CCN(C(=O)c2ccc(OC)nn2)c2ccccc21,6.209
3,Cc1nc(CN2CCCC(Cn3cc(CCO)nn3)C2)c[nH]1 (stereo unspecified),12.54
4,Cn1cc(-c2nnc3sc(C4CC4)nn23)cn1,89.59
5,CCC(CNC(=O)c1ccccc1OC)N1CCc2ccccc2C1 (stereo unspecified),13.81
6,c1ccc(OCCNc2ncnc3sc4c(c23)CCNC4)cc1,38.96
7,O=C(c1cc(F)ccc1F)C1CCN(C(=O)c2ccc(=O)[nH]n2)CC1,6.401
8,CSc1ccccc1NC(=O)CCN1CCC(C(=O)N(C)C)CC1,8.025
9,Cc1ccc(C(=O)NC2CCN(C(=O)Nc3ccccn3)CC2)o1,4.828
10,CCOCC(=O)N1CCn2cc(CN(C)Cc3ccco3)nc2C1,-7.292
11,O=C1CO[C@@H]2CN(C(=O)CCc3ccccc3)C[C@H]2N1,-22.36
12,Cc1ncsc1CN1C[C@@H]2COC[C@]2(COc2ccc(C#N)cn2)C1,-4.86
13,CCS(=O)(=O)N1CCOC(CCCc2ccccc2)C1 (stereo unspecified),-15.33
14,O=C1NCCO[C@H]2CN(C(=O)CCc3ccc(Cl)cc3)CC[C@@H]12,1.273
15,CC(C)N(C)S(=O)(=O)N1CCCC1C(=O)N1CCSCC1 (stereo unspecified),-16.03
16,CC1(C)[C@H](Cc2cc(CO)on2)C[C@@H]1NCc1ccc(CO)o1,-1.541
17,CCS(=O)(=O)N1CCC2(CC1)CC(COC)N(c1ncccn1)C2.O=C(O)C(F)(F)F (stereo unspecified),-2.955
18,CSCc1noc(CN2CC3(CCCC3)CC2=O)n1,-12.65
19,COc1ccc(NC(=O)C(C)(C)C)cc1OCc1cccnc1,-1.901
20,CC(=O)N1CCCCC1c1ncnn1-c1ccc2nc(C)sc2c1 (stereo unspecified),1.056
21,C[S+]([O-])CCCNCc1cc(F)ccc1Br (stereo unspecified),11.95
22,O=C(Cn1cccn1)N1CCC(Oc2ccc(C(F)(F)F)cn2)CC1,107

row,SMILES,Percent Effect [%]
1,O=C(Nc1cc(-c2ccncc2)no1)C1CCCCC1,-8.136
2,Cc1cccc(C(=O)N2CCCn3cnc(CN4CCCC4=O)c3C2)n1,84.9
3,O=C(Cc1ccc(F)cc1Cl)N[C@@H]1CCNC[C@H]1O,6.286
4,CCOC(=O)N(C)C1CCN(Cc2ccsc2)CC1,-3.636
5,CC(NCc1cccc2c1OCCO2)c1cc2c(cc1Br)OCCO2 (stereo unspecified),-2.569
6,Cn1cc(CN2CCC(F)(F)C3(CCN(c4ncc(F)cn4)C3)C2)cn1.O=C(O)C(F)(F)F (stereo unspecified),107.8
7,Cc1cnc2n(c1=O)CC(C(=O)Nc1ccccc1Cl)CS2 (stereo unspecified),-3.995
8,CCOc1cc([C@H]2N[C@@H](c3nc(C)cs3)Cc3ccsc32)ccc1OC,131.4
9,CN(Cc1ccco1)C[C@H]1OC[C@@H]2CCN(Cc3ccncc3)C[C@@H]21.O=C(O)C(F)(F)F.O=C(O)C(F)(F)F.O=C(O)C(F)(F)F,-1.908
10,Cc1sc2nc(C(F)(F)F)nc(N3CCN(C)CC3)c2c1C,8.571
11,Cc1ccc(C(=O)Nc2cn[nH]c2)cn1,2.995
12,C[C@@H](CO)Nc1nccc(-c2cnc3sc(Cl)cn3c2=O)n1,101.5
13,Cc1cc(CN2CCN(C(=O)NCc3nc(C)cs3)CC2)on1,-3.882
14,CN(CC1CCCCO1)S(=O)(=O)c1cccc(C(=O)N2CCOCC2)c1 (stereo unspecified),99.86
15,Cc1cccc(NC2CCN(C(=O)Nc3cccc4[nH]ccc34)CC2)n1,-4.499
16,O=C(COC1CCCCC1)Nc1ccn(CCc2ccncc2)n1,-1.367
17,CC(=O)Nc1nc(C(=O)NC(C)c2ccncc2)cs1 (stereo unspecified),-2.068
18,COCCN(C)C(=O)Nc1cc2c(cc1SC)OCCO2,-4.661
19,O=C(NC1CCCN(CCCc2ccccc2)C1)c1ccc(Cl)s1 (stereo unspecified),85.82
20,CCOCC(=O)N1C[C@H]2CCC[C@@]2(COC)C1,105.6
21,Cn1nc2c(cc1=O)CN(CC(=O)Nc1nncs1)CC2,-9.972
22,Cn1ccc(C(=O)N2CCCC(CNS(C)(=O)=O)C2)cc1=O (stereo unspecified),-3.744

row,SMILES,Percent Effect [%]
1,CCN1CCC(NC(=O)CN2CCCC2Cn2cccn2)CC1 (stereo unspecified),18.69
2,COc1c(NS(=O)(=O)c2ccc(C)c(C)c2)c(C)nn1C,-13.12
3,Cc1c(C(=O)N2CC(C)(C)C2(C)C)nnn1-c1cccc2cnccc12,-4.075
4,CCOc1cccc(CCNC(=O)Cc2cccc(O)c2)n1,19.48
5,Cc1noc(C2CCN(C(=O)CN(C)c3ccc(Cl)cn3)CC2)n1,-9.214
6,CC(NC(=O)CCn1cccn1)c1ccc2c(c1)OCCO2 (stereo unspecified),98
7,CN(CCc1ccccn1)C(=O)c1cccs1.Cl,100.7
8,CC(C)=CCN1CC2(CCN(Cc3c(F)cccc3F)CC2)CC1=O,-3.567
9,CCN(CCC(F)(F)F)C(=O)Nc1cccc(N2CCOCC2)c1,-10.51
10,O=C(NCc1ccc(F)cc1)NCC1(N2CCOCC2)CCSC1 (stereo unspecified),-10.73
11,COC(=O)N1CC(C)=C(C)CN1C(=O)Nc1ccc(Cl)c(Cl)c1,93.89
12,CC(C)c1nsc(NC2CC(=O)N(C(C)(C)C)C2)n1 (stereo unspecified),1.592
13,O=C(O)C1(Oc2cccc(F)c2)CCN(c2ccncc2)CC1,-29.88
14,CCn1c(C2CCCNC2)nn(CCn2cncn2)c1=O (stereo unspecified),98.85
15,CCOC(C(=O)N1CCn2c(nnc2C(C)C)C1)c1ccccc1 (stereo unspecified),-0.6295
16,CC(C)c1nn(C)c(N2CCOCC2)c1CNCC(=O)N(C)C,-5.66
17,O=C(NCc1ccncc1)N(Cc1ccccc1F)C1CC1,1.311
18,CC(C)CSCCN1CCN(S(C)(=O)=O)CC1,87.34
19,CC(=O)N(Cc1noc(C)n1)C1CCN(Cc2ccc(C#N)cc2)C1 (stereo unspecified),102.5
20,Cc1cc(N2CCC(n3cc(CN4CCC[C@@H]4CO)nn3)CC2)ccn1,-20.23
21,N#Cc1ccc(C(=O)N2CC(c3nc(-c4ncccn4)no3)C2)cc1,10.08
22,CCc1c(C)nc(C)nc1N1C[C@@H](CN(C)CCN(C)C)[C@@H](CO)C1,17.56

row,SMILES,Percent Effect [%]
1,Cc1nn2c(-c3cnn(C)c3)nnc2s1,91.48
2,O=C(CN1CCOC(Cn2cccn2)C1)NCCc1ccc(F)cc1 (stereo unspecified),-2.964
3,CC(Cn1cccn1)NC(=O)NCCN1CCc2ccccc2C1 (stereo unspecified),1.571
4,O=S(=O)(CCCn1cncn1)Cc1ccccc1Cl,-3.419
5,COc1ccc(C(=O)N(C)Cc2cc(C)on2)c(OC)c1,-3.822
6,Cn1cc(CN2CCc3ncn(C)c3C2COCc2cccnc2)cn1 (stereo unspecified),-2.593
7,O=C(Nc1nncs1)c1ccc(O)nc1,-7.078
8,Cc1cc(C)nc(N2CCC(c3ccnc(N(C)C)n3)CC2)n1,86.89
9,CCN1CCO[C@]2(CCC[C@H]2COCc2csc(C)n2)C1.O=C(O)C(F)(F)F.O=C(O)C(F)(F)F,-10.73
10,Cc1ccc(C(=O)NCC2CCCCO2)c(=O)[nH]1 (stereo unspecified),8.158
11,Cc1cccc(CN2CCc3ncnc(N4CCCC4)c3CC2)n1.O=C(O)C(F)(F)F,88.17
12,Cc1csc(N(C)C(=O)C(c2c(F)cccc2Cl)N(C)C)n1 (stereo unspecified),1.249
13,CCN1CCN(C[C@H]2CC[C@@H](Cc3ccc4c(c3)OCO4)O2)CC1,15.13
14,CC(C)Cn1cncc1Cn1cccc(C(F)(F)F)c1=O,13.38
15,COc1ccccc1CN1C(=O)O[C@@H]2CN(Cc3cccc(C)n3)C[C@@H]21,8.298
16,CCCc1nn(C2CCN(C3CC3)C2=O)c(=O)o1 (stereo unspecified),-0.5192
17,CCOC(=O)CSc1ccc(-c2nc(C)no2)cn1,-12.26
18,CN1C[C@H]2CN(Cc3cccc(OC(F)(F)F)c3)CCN2C1=O,-0.9762
